Screens as filed in PubChem.
Nrf2 inh – inhibitors of Nrf2 signaling; A549 ARE-Fluc reporter, luciferase luminescence, 18-24 h; Potency, µM (doses to about 46 µM), most hits filed as inhibitors; 360,000 tested, 2.1% active; AID 504444; note: nearly all actives have a fitted effect of over 60% in size
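Quantitative HTS in A549 cells stably bearing an antioxidant response element-firefly luciferase construct. Inhibition of Nrf2-driven transcription was scored by luminescence after 18-24 h of compound exposure at 37 °C.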
A549 viability – kills or reduces viability of A549 cells in Nrf2 counter-screen; A549 ARE-Fluc cells, CellTiter-Fluor viability, 18-24 h; Potency, µM (series often up to 46 µM), most hits filed as inhibitors; 390,000 tested, 0.16% active
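Cytotoxicity counterscreen: CellTiter-Fluor fluorescence was measured in A549 ARE_Fluc cells after 18-24 h of compound exposure in a concentration series. The subsequent BugLite luminescent read reports ARE-luciferase activity.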
Rango complex inh – prevents formation of the Rango-importin beta complex. Q14974. Rango CFP/YFP FRET sensor + importin beta, 45 min. Potency, µM (top dose mostly 92.2 µM). 340,000 tested, 0.031% active. AID 540263; calls by dose curve; note: nearly all actives have a fitted effect of over 15% in size
Target sequence (Q14974 whole entry, looked up): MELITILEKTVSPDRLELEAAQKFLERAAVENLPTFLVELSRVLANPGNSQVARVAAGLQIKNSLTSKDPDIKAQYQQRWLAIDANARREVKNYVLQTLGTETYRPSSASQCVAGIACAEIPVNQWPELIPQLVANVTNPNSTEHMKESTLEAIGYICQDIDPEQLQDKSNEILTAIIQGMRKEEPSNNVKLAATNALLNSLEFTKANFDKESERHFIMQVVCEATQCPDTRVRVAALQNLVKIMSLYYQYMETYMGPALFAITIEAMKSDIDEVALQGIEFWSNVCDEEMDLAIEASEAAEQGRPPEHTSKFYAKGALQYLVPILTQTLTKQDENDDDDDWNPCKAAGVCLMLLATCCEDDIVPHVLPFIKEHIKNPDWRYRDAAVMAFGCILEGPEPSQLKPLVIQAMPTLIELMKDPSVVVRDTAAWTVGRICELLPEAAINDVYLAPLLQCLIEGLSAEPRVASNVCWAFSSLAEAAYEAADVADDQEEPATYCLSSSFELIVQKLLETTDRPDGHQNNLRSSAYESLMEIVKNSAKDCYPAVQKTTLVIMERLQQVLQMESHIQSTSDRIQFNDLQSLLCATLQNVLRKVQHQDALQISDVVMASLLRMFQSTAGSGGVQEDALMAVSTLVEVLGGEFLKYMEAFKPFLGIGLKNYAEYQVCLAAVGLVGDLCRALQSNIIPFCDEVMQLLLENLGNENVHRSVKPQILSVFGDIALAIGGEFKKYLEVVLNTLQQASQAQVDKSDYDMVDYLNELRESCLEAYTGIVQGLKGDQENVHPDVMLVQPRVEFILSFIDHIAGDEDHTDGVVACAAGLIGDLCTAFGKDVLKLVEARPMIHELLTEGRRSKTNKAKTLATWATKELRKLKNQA
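Inhibition scored from the CFP 486 nm/YFP 530 nm FRET ratio 45 min after adding 0.125 microM importin beta to 50 nM Rango biosensor preincubated 5 min with compound (room temperature, PBS with DTT, Tween-20, BSA). No-importin wells as positive control.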
Rango dissoc inh – prevents RanGTP from dissociating the Rango-importin beta complex; O95149+P62826; Biochemical FRET Rango-importin beta, RanGTP-induced dissociation; Potency, µM (series often up to 46.1 µM); 340,000 tested, 0.071% active; AID 540253; calls by dose curve; note: nearly all actives have a fitted effect of over 45% in size
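Rango/importin beta premix (0.1/0.25 uM final), PBS + 1 mM DTT + 0.02% Tween-20 + 0.1% BSA; cpd 5 min RT; FRET pre-read; + RanGTP-RCC1 (0.6 uM Ran, 2 mM GTP, 0.2 uM RCC1); 45 min RT; FRET post-read, ex 430, em 486/530 nm.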
Nrf2 ARE act – activators of Nrf2 (ARE) signaling; AREc32 ARE-luciferase reporter (MCF7-derived line), luminescence, 24 h; Potency, µM (titrated, usually from 46.1 µM), actives largely listed as activators; 410,000 tested, 0.31% active; note: nearly all actives have a fitted effect of over 65% in size
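Luminescent ARE reporter assay in AREc32_Fluc cells: overnight plating at 37 deg C, 24 hr compound incubation, Steady-Glo added, 30 min RT before reading.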
Hits are given with their value; – = inactive; ? = inconclusive; · = no result given; ! = not active in a repeat; [ ] = another dose, or the depositor's remark. A selection: hits, their analogues and other compounds. The true share with any hit is near 2.3%. Unless noted, calls come from the whole dose curve; as a rule, active = well fitted curve in the direction sought with a large enough effect; inconclusive = small, poorly fitted or top-dose-only effect, or another doubt; inactive = no such curve, though single readings can be large; an effect the other way counts as inactive or inconclusive.

SMILES | Nrf2 inh | A549 viability | Rango complex inh | Rango dissoc inh | Nrf2 ARE act
O=C(O)c1cccc2c1C(=O)c1ccccc1-2 | – | – | – | – | –
Cc1ccc(OCC(=O)Nc2ccc(N3CCN(C(=O)c4ccco4)CC3)cc2)cc1 | 21µM | – | – | – | –
O=C1CCCC2=C1C1(CCCC1)N=C(Nc1nc3cc4ccccc4cc3o1)N2 | – | – | · | · | ·
CC1=Nc2cc(C(=O)NCCCOC(C)C)ccc2Sc2ccc(C)cc21 | 23µM | – | – | – | –
CC(C)(C)OC(=O)NCCCCCNC(=O)c1[nH]cnc1C(=O)Nc1ccc(Cl)cc1 | 16µM | ? | – | – | –
CCOc1cc(/C=C2\C(=N)N3N=C(S(=O)(=O)CC)SC3=NC2=O)ccc1OC(=O)c1ccco1 | – | – | – | ? | –
O=C(Nc1ncc2c(n1)-c1ccccc1CC2)c1ccccc1 | – | – | – | – | 7.94µM
COc1ccc(CCNC(=O)c2ccc(CS(=O)(=O)c3ccc(C)cc3)o2)cc1OC | 21µM | – | – | – | –
FC(F)(F)c1nc2ccccc2n2c(-c3ccc(Cl)cc3)nnc12 | · | 5.8µM | – | – | –
CC(C)(C)C(=O)Nc1ccc(C(=O)Nc2cccc(Oc3ccc(C(=O)O)c(C(=O)O)c3)c2)cc1 | 21µM | – | – | – | –
Cc1ccc([N+](=O)[O-])cc1NC(=O)c1ccccc1 | – | – | ? | – | 7.9µM
COc1ccc(NC(=O)c2csc(Cc3ccc(Cl)cc3)n2)cc1 | – | – | – | – | –
COCCOC(=O)c1c(C)oc2c1cc(NS(=O)(=O)c1ccc(Cl)c(C)c1)c1ccccc12 | – | – | · | · | –
Cc1ccc2oc(=O)n(CCCOc3ccccc3Cl)c2c1 | – | – | · | · | –
COC(=O)C(C(=O)OC)=C(/C=C/C=C/N(C)C)N(C)C | · | ? | ? | 9.2µM | –
O=C(Nc1cccc2nsnc12)c1ccc(F)cc1 | ? | – | ? | ? | 11µM
CCCCCn1c(N2CCC(Cc3ccccc3)CC2)nc2c1c(=O)[nH]c(=O)n2C | 23.1µM | ? | – | – | –
CCc1ccc(CN(Cc2ccco2)C(=O)c2cc(-c3ccc(C)c(F)c3)on2)cc1 | 16.4µM | – | · | · | –
COc1ccc(CCNCC(O)Cn2c3ccccc3c3ccccc32)cc1OC (centres undefined) | ? | – | – | – | –
CCOc1ccccc1NC(=O)N(Cc1ccc(C)o1)C1CCN(C(C)=O)CC1 | – | – | · | · | –
CCc1cc2c(SCc3ccc(C(=O)OC)o3)ncnc2s1 | – | – | – | – | –
O=C(Nc1ccc2oc(-c3cccnc3)nc2c1)c1ccc(-c2ccccc2)o1 | 13µM | – | · | · | –
CC(=O)Nc1ccc(NC(=O)c2ccccc2S(=O)(=O)c2ccc([N+](=O)[O-])cc2)cc1 | – | – | – | – | –
Oc1ccc(CNc2ccc(F)cc2F)c2cccnc12 | 10µM | – | · | · | ·
CCC(=O)N1CCN(c2ccc(NC(=O)COc3ccc(C)cc3C)cc2)CC1 | ? | – | – | – | –
SMILES | Nrf2 inh | A549 viability | Rango complex inh | Rango dissoc inh | Nrf2 ARE act
Fc1ccc(C2=CC(c3ccco3)n3nnnc3N2)cc1 (centres undefined) | ? | – | – | – | 13µM
O=C(NCc1nnc(-c2nc3ccccc3[nH]2)o1)C1CCCCC1 | – | – | · | · | ·
CCc1nc2oc3ccccc3c(=O)c2c(=O)n1-c1ccc(C)cc1 | – | – | ? | – | ?
Cc1cc(N2CCN(S(=O)(=O)c3ccc(Cl)cc3)CC2)c2ccccc2n1 | 21µM | – | – | – | –
CCOC(=O)Cc1csc(/N=C/c2c(O)n(-c3ccccc3C(F)(F)F)c(=O)c3ccccc23)n1 | 13µM | – | ? | ? | –
Cc1cccc(NC(=O)C2CCCN(S(=O)(=O)c3ccc4c(c3)oc(=O)n4C)C2)c1C (centres undefined) | – | – | · | · | –
COc1ccc(-c2cnc(SCC(=O)Nc3nc(C(C)(C)C)cs3)n2Cc2ccco2)cc1 | 20.6µM | – | – | – | –
Cc1ccc(-n2cnc3c(sc4nc(N5CCOCC5)c5c(c43)CCCC5)c2=O)cc1 | – | – | – | – | –
COc1ccccc1CNC(=O)[C@H](C)N1C(=O)N2CCc3c([nH]c4ccccc34)[C@@]2(C)C1=O | 23.1µM | ? | – | – | –
OCC1OC(n2ccc3c(NO)ncnc32)C(O)C1O (centres undefined) | ? | 2.06µM | – | ? | –
O=[N+]([O-])c1ccc(CN2CCCCCC2)cc1 | – | – | – | – | –
COC(=O)c1c(C)[nH]c(C(=O)OCC(=O)c2c(N)n(CC(C)C)c(=O)n(C)c2=O)c1C | 15µM | – | ? | – | –
NS(=O)(=O)c1ccc(CNS(=O)(=O)c2cc(Cl)ccc2Cl)cc1 | – | – | – | – | –
Cc1c(Cl)cccc1NC(=O)CCS(=O)(=O)c1ccc(Br)s1 | – | – | · | · | –
CC(=O)N1N=C(c2cccc(NS(=O)(=O)c3ccc(C)cc3)c2)CC1c1ccco1 (centres undefined) | 23µM | ? | – | – | –
COCCCNC(=S)N1CCN(c2nc(-c3ccc(Cl)cc3)cs2)CC1 | · | · | · | · | –
COc1ccc(C(=O)C2CCN(C(=S)NCCc3ccc(OC)c(OC)c3)CC2)cc1 | 16.4µM | – | ? | – | –
O=C(CSc1ccc2c(c1)OCCO2)Nc1ccc(Br)cc1 | 23.1µM | – | – | – | –
CCOC(=O)C1CCCN(Cc2nc(N)nc(Nc3ccc(Cl)cc3)n2)C1 (centres undefined) | 25.9µM | – | – | – | –
COc1ccc(CNCCSc2nnnn2-c2ccccc2)c(OC)c1 | – | – | · | · | –
COc1cc(NC(=O)C(OC(=O)CNC(=O)c2ccccc2)c2ccccc2)cc(OC)c1 (centres undefined) | – | – | · | · | ·
COc1ccc(Oc2c(Cl)cnn(-c3ccc(C)cc3)c2=O)cc1 | · | – | – | – | 12.6µM
COc1ccc(-c2nc(-c3ccncc3)no2)cc1 | ? | – | – | – | –
O=C(Nc1cccc(Oc2ccc(C(=O)O)c(C(=O)O)c2)c1)c1ccc(-c2ccccc2)cc1 | 16µM | – | – | – | –
COc1ccccc1N=Nc1nc(-c2ccccc2)c(-c2ccccc2)[nH]1 | 18µM | ? | – | – | –
COc1ccc(-n2c(C)nc3c(cnn3-c3ccc(C)cc3)c2=O)cc1 | 18.4µM | – | – | – | –
CSc1cccc(NC(=O)C2CCCN(S(=O)(=O)c3ccc(F)cc3)C2)c1 (centres undefined) | · | – | – | – | –
O=C(Nc1ccc(F)cc1F)N1CCN(c2ncccn2)CC1 | – | – | – | – | –
